Results published in PubChem BioAssay AID1445 (SRMLSC, 2008).
Where “and” joins values, the source holds several entries; their conditions need not be identical. Equal entries are not always repeated. About 910 (0.41%) of roughly 220,000 compounds were called active. This is one part of a sample in which actives are shown more often than they occur.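 Rule for the calls: active = primary inhibition above the hit cutoff, then over 50% inhibition at one or more dose response concentrations (cut at about 23% in these data, passing the limit was not always enough); inconclusive = conflicting primary data, or primary hits not chosen for dose response; inactive = low primary inhibition, or under 50% at every dose.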 Potency and affinity values are given separately. The source holds several records for some structures; these can differ, active in one and inactive in another.

Target: Aminopeptidase N (Plasmodium falciparum (isolate 3D7)) (UniProt O96935)
Sequence (O96935 whole entry, looked up): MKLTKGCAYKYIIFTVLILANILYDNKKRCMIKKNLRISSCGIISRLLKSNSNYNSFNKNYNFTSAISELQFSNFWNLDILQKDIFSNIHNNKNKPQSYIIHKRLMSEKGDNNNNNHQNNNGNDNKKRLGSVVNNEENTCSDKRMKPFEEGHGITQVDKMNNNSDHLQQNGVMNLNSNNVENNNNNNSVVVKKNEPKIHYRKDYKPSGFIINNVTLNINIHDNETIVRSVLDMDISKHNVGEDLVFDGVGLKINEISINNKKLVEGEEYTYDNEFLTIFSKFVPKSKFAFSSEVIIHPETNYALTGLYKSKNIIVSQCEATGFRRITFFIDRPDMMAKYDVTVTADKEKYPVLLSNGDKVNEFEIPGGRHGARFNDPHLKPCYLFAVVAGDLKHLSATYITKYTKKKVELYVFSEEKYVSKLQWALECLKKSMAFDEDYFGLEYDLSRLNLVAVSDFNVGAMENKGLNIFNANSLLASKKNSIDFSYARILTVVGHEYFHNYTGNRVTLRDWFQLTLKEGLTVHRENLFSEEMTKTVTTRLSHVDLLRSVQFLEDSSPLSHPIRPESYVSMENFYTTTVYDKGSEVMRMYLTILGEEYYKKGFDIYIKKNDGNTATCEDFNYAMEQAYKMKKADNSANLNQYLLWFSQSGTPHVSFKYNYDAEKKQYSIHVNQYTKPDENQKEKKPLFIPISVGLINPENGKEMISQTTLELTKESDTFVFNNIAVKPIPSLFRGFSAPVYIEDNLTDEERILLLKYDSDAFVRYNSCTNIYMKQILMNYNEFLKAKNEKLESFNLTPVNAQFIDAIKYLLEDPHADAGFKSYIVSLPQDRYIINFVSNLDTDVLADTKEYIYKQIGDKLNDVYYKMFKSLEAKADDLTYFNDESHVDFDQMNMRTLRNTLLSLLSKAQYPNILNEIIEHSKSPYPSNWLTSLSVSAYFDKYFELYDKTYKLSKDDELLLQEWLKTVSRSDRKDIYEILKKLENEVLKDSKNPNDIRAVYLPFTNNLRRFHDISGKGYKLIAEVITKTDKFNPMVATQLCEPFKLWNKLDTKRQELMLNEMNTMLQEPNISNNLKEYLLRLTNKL
Assay: malaria alanyl aminopeptidase activity blockers – biochemical, fluorogenic H-Leu-NHMec substrate, 1536-well (AID 1445);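 note: plate controls were DMSO full reaction for no effect and no enzyme background for full effect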
Conditions: recombinant M1AAP, H-Leu-NHMec fluorogenic kinetic assay; at 30 µM; stronger effect = higher value

| Compound | inhibition |
| --- | --- |
| CC(C)CNC(=O)c1c(N)n(Cc2ccco2)c2nc3ccccc3nc12 | 13% (inactive) |
| CCC(=NCc1ccco1)c1c(O)[nH]c(=O)[nH]c1=O | 14.4% (inactive) |
| Cc1ccc(S(=O)(=O)N2CCCCC2)cc1NC(=O)CN1CC=C(c2ccccc2)CC1 | 5.04% (inactive) |
| CCCNC(=O)c1c(N)n(Cc2ccco2)c2nc3ccccc3nc12 | 19.9% (inactive) |
| O=c1[nH]c(=O)n(Cc2ccco2)c(O)c1C=NC1CC1 | 2.96% (inactive) |
| CC(C)(C)OC(=O)c1c(N)n(Cc2ccco2)c2nc3ccccc3nc12 | 8.25% (inactive) |
| CC1(C)CN=C(Nc2nc3ccccc3s2)S1 | 26.9% (active) |
| CCOC(=O)C(O)(c1cn(C)c2ccccc12)C(F)(F)F (stereo not given) | 25.5% (active) |
| CCC(=O)N1N=C2C3CCN(CC3)C2C1c1ccccc1 (stereo not given) | 0.59% (inactive) |
| CC(C)OC(=O)c1c(N)n(Cc2ccco2)c2nc3ccccc3nc12 | 26.7% (active) |
| Cc1cccc(N2CCc3c2nc2ccccc2c3N)c1 | 25.6% (active) and 6.14% (inactive) |
| CC1(C)CN=C(Nc2ccccc2C(F)(F)F)S1 | 2.41% (inactive) |
| Cc1ccc(-n2c(O)c(C=Nc3ccc(S(=O)(=O)N(C)C)cc3)c(=O)[nH]c2=O)cc1 | 13.7% (inactive) |
| C=CCNC(=O)c1c(N)n(Cc2ccco2)c2nc3ccccc3nc12 | 24.2% (active) |
| CC(=O)c1cccc(NC2=NCC(C)S2)c1 (stereo not given) | 24.8% (active) |
| CCCCn1c(O)c(C(C)=NCc2ccc3c(c2)OCO3)c(=O)[nH]c1=O | -11.8% (inactive) |
| COC(=O)C(O)(c1cn(C)c2ccccc12)C(F)(F)F (stereo not given) | -1.11% (inactive) |
| Cc1sc2nc(COC(=O)Cc3ccccc3)[nH]c(=O)c2c1C | 13.2% (inactive) |
| CCOC(=O)C(O)(c1ccc(N=c2ccccn2C)cc1)C(F)(F)F (stereo not given) | 6.08% (inactive) |
| COc1cc2c(C(=O)N3CCN(C)CC3)c(C)n(C)c2cc1Br | 0.34% (inactive) |

| Compound | inhibition |
| --- | --- |
| CCOC(=O)c1c(N)n(Cc2ccc(OC)cc2)c2nc3ccccc3nc12 | 13.6% (inactive) |
| O=C(C1CCC(=O)N1Cc1ccccc1Cl)N1CCC2(CC1)OCCO2 (stereo not given) | 4.98% (inactive) |
| CCOC(=O)c1nc2ccccc2c(=O)n1-c1cccc(C)c1 | 0.05% (inactive) |
| COCC(C)OC(=O)c1c(N)n(Cc2ccco2)c2nc3ccccc3nc12 (stereo not given) | 17.3% (inactive) |
| COc1ccc2c(c1)c(C(=O)O)c(C)n2C(C)C | 1.69% (inactive) |
| Cc1cccc(-n2c(-c3cccs3)nc3ccccc3c2=O)c1 | 4.14% (inactive) |
| COCCOC(=O)c1c(N)n(Cc2ccccc2)c2nc3ccccc3nc12 | 25% (active) |
| CCCCOCCCn1c(N)c(C(=O)OCCOC)c2nc3ccccc3nc21 | 19.1% (inactive) |
| O=C1Nc2ccccc2C1Cc1nc2ccccc2c(=O)n1-c1ccccc1 (stereo not given) | -1.31% (inactive) |
| CC1CN=C(Nc2ccccc2)S1 (stereo not given) | 4.63% (inactive) |
| CC(=NCCN1CCCCC1)c1c(O)n(Cc2ccccc2)c(=O)[nH]c1=O | 11.5% (inactive) |
| CC(=NCCN1CCOCC1)c1c(O)n(C2CCCCC2)c(=O)[nH]c1=O | -4.11% (inactive) |
| c1ccc2sc(NC3=NCCN3)nc2c1 | 6.67% (inactive) |
| c1ccc(C2=NP(N3CCOCC3)(N3CCOCC3)=NC(N3CCOCC3)=N2)cc1 | -3.04% (inactive) |
| CCCCn1c(N)c(C(=O)OCCOC)c2nc3ccccc3nc21 | 17.7% (inactive) |
| CC1CN=C(Nc2ccc(F)c(Cl)c2)S1 (stereo not given) | -0.44% (inactive) |
| CCC(=NCCc1c[nH]c2ccccc12)c1c(O)n(-c2ccc(C)cc2)c(=O)[nH]c1=O | 1.85% (inactive) |
| CCC(=NCC1CCCO1)c1c(O)n(-c2ccccc2C)c(=O)[nH]c1=O (stereo not given) | 6.89% (inactive) |
| COCCCn1c(N)c(C(=O)OCCOC)c2nc3ccccc3nc21 | 27.6% (active) |
| COC(=O)c1c(N)n(Cc2ccc(OC)cc2)c2nc3ccccc3nc12 | 13.7% (inactive) |
